According to PubChem BioAssay (NCI):
This is part of a sample that, as a whole, favours compounds with a hit. Of some 83,000 tested, about 20% had one in any assay.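 The test compound was applied at a single concentration to cells in 96-well plates for 48 hours, and percent growth was recorded.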 Calls of active or inactive are those of the source.

test system: M14 melanoma; assay: NCI-60 one-dose screen, 48 h (100 = growth as untreated, 0 = no growth, -100 = all killed); details: 10 µM unless noted
Protocol: Growth inhibition of the M14 human tumor cell line is measured as a screen for anti-cancer activity. Cells are grown in 96 well plates and exposed to the test compound for 48 hours. Compounds are tested at a single concentration, which is 10^-5 M for most compounds. The reported endpoint is percent growth (GI% or GIPRCNT), where numbers from 0 - 100% represent growth inhibition, and numbers from -100% - 0 represent cell death. For example, a value of 40 represents 60% growth inhibition. A value of 0 means no net growth occurred over the course of the experiment. A value of -40 indicates 40% of cells at the beginning of the experiment died by the end of the experiment. A value of -100 means all cells are dead at the end of the experiment.
NCI-60 Human Tumor Cell Lines Screen was performed using the standard one-dose NCI protocol, which is described in more detail at https://dtp.cancer.gov/discovery_development/nci-60/default.htm.
Compounds with GIPRCNT values below 10 were considered active. Activity score was based on GIPRCNT using the following formula: […]
Score is 0 for GIPRCNT values of 100 or above, 50 for GIPRCNT values of 0, and 100 for GIPRCNT values of -100.

With `N#C/C(=C/C=C/c1ccccc1)S(=O)c1ccccc1` (stereo not given) as the compound, how does the growth read?
Its growth is -55.5% (active).

For `COc1ccccc1-c1nc2ccc3[nH]ncc3c2c2c1CCCC2`, which growth is on record?
Its growth is 76.3% (inactive).

With `C(CCCSC1=NCCN1)CCSC1=NCCN1` as the compound, how does the growth read?
The growth was 99.3% (inactive).

For `FC(F)(F)c1cccc(-c2nnn(Cc3cc(-c4cccc(Cl)c4)no3)n2)c1`, which growth is on record?
The growth was 101% (inactive).

With `Nc1c(C(=O)c2ccc(Cl)cc2)sc(Nc2ccccc2)c1-c1nc2ccccc2s1` as the compound, how does the growth read?
The growth was 30.6% (inactive).

For `Cc1cc(C)n(C(=O)CSc2nc3sc4c(c3c(=O)n2-c2ccccc2)CCCCC4)n1`, which growth is on record?
The growth was 113% (inactive).

How did the growth turn out when `O=C(/C=C\c1ccc(O)c(O)c1)c1ccccc1O` was run?
Its growth is 93.5% (inactive).

With `CCOC(=O)C1=C(C)N(C)C(=O)N(C)C1c1ccccc1` (stereo not given) as the compound, how does the growth read?
The growth was 94.2% (inactive).

Which growth does the source give for `C#C[C@]1(O)CC[C@H]2[C@@H]3CC=C4c5sc(-c6ccccc6)nc5CC[C@]4(C)[C@H]3CC[C@@]21C` here?
Its growth is 78.9% (inactive).

`CN(C)CC1C(=O)O[C@H]2[C@H]1CC/C(COC(=O)NCc1ccc(Cn3c(=O)sn(CCCI)c3=O)cc1)=C\CC[C@@]1(C)O[C@@H]21` (stereo not given in full) was tested. Which growth did it give?
The growth was -56.7% (active).

With `Cc1nc2sc(C(=O)Nc3ccccc3)c(N)c2cc1C(O)c1ccccc1` (stereo not given) as the compound, how does the growth read?
The growth was 20.3% (inactive).

For `COc1cc(C2=Nc3c(N)nc(N)nc3NC(c3cccc(Nc4ccnc5cc(C(F)(F)F)ccc45)c3)C2)cc(OC)c1OC` (stereo not given), which growth is on record?
Its growth is 72.3% (inactive).

With `CCOC(=O)C1=CCC(n2cc(F)c(=O)[nH]c2=O)O1` (stereo not given) as the compound, how does the growth read?
Its growth is 97.8% (inactive).

Which growth does the source give for `c1ccc2c(-c3cnn4cc(-c5ccc(N6CCNCC6)cc5)cnc34)ccnc2c1` here?
Its growth is -81.9% (active).

How did the growth turn out when `CCN(CC)CCCC(Nc1c2ccc(Cl)cc2nc2ccc(OC)cc12)c1ccncc1` (stereo not given) was run?
Its growth is 113% (inactive).

How did the growth turn out when `C#Cc1cccc(Nc2nc(Cl)nc3cc(NC(=O)CCl)ccc23)c1` was run?
The growth was -52.2% (active).

For `Cc1cc2c(c(C)n1)CN(C(=O)Nc1nc(-c3cncs3)ccc1N)C2`, which growth is on record?
The growth was 104% (inactive).

With `COc1cc(/C=C2\C(=O)N(CCOc3cc(O)c4c(=O)cc(-c5ccccc5)oc4c3)c3ccccc32)cc(OC)c1O` as the compound, how does the growth read?
Its growth is 28.1% (inactive).

With `NC(=N\N=C/c1ccc(Cl)cc1Cl)/C(N)=N\N=C/c1ccc(Cl)cc1Cl` as the compound, how does the growth read?
Its growth is 105% (inactive).

`C=CCOC(=O)C1=C(C)N(CC)C(=O)N(CC)C1c1c(Cl)n(C)c2ccccc12` (stereo not given) was tested. Which growth did it give?
The growth was 75.1% (inactive).

With `COc1ccc(-c2cn(Cc3ccc4c(Br)cc(Br)c(O)c4n3)nn2)cc1` as the compound, how does the growth read?
Its growth is 83.3% (inactive).

For `Cc1nc2cccc(NCc3ccc(C(=O)NO)cc3)c2c(=O)n1-c1ccccc1`, which growth is on record?
The growth was 32.8% (inactive).

For `CC1=C2[C@@H](CC1)[C@]1(C)O[C@@](C(C)C)(C[C@H]1OC(=O)CO)[C@H]2OC(=O)CCCc1ccccc1`, which growth is on record?
Its growth is 77.5% (inactive).

With `COc1ccc(Cn2cc3c(c2)-c2oncc2CC3)cc1` as the compound, how does the growth read?
The growth was 29.2% (inactive).

For `O=C(Nc1ncc(Cc2ccccc2)s1)c1ccc2c(c1)OCCO2`, which growth is on record?
Its growth is 18.6% (inactive).

How did the growth turn out when `COc1ccc(S(=O)(=O)N(C)c2oc(-c3ccc(Cl)cc3)nc2C#N)cc1` was run?
The growth was 53.8% (inactive).

For `CCOC(=O)c1ccc2c(c1)c1c(C)c3cnccc3c(C)c1n2C`, which growth is on record?
Its growth is -88.3% (active).

For `CCOC(=O)c1c(C)c2c(n1Cc1ccccc1)CSc1cc(C#N)c(=O)[nH]c1-2`, which growth is on record?
The growth was 90.4% [100 µM] (inactive).

`CCN1C(=O)N(CC)C2C1NC(=S)N2/N=C/C=C/c1ccccc1` (stereo not given) was tested. Which growth did it give?
The growth was 5.45% (active).

How did the growth turn out when `CN1C(=O)N(C)C2C1NN=c1s/c(=C\c3ccc(F)cc3)c(=O)n12` (stereo not given) was run?
The growth was 23.1% (inactive).

Which growth does the source give for `COC(=O)c1nc(-c2ccccc2)oc1S(=O)(=O)NCC(c1ccc(Cl)cc1)N1CCCCC1` (stereo not given) here?
The growth was 38% (inactive).

How did the growth turn out when `COC(=O)c1ccc(-n2cc(CCCOS(=O)(=O)c3ccc(F)cc3)nn2)cc1` was run?
The growth was 104% (inactive).

For `Cc1ccc(Nc2oc(-c3ccccc3)nc2[P+](c2ccccc2)(c2ccccc2)c2ccccc2)cc1`, which growth is on record?
The growth was -76.2% (active).

`O=C(/C=C/C12c3ccccc3C(c3ccccc31)C1C(=O)NC(=O)C12)c1cccs1` (stereo not given) was tested. Which growth did it give?
Its growth is 48.2% (inactive).

How did the growth turn out when `N#Cc1c(-c2ccc(F)cc2)cc(-c2cccc(Cl)c2)[nH]c1=O` was run?
Its growth is 82.3% (inactive).

`Cc1ccc(C23CCC(=O)N2CCc2cncn23)cc1` (stereo not given) was tested. Which growth did it give?
The growth was 101% (inactive).

With `CSc1nc(CC(C)C)c(C#N)c(=O)n1C` as the compound, how does the growth read?
Its growth is 70.7% (inactive).

For `C#Cc1ccc(NC(=O)Cc2ccc(/C=C/C(=O)c3nccn3C)cc2)cc1`, which growth is on record?
Its growth is 98.6% (inactive).

`COc1ccc(C(=O)/C=C/c2ccc(Cl)cc2)cc1S(N)(=O)=O` was tested. Which growth did it give?
The growth was -57.3% (active).

Which growth does the source give for `CCCNNC(=O)c1ccc(CNC(=O)/C=C/c2ccccc2)cc1` here?
Its growth is 29.9% [2.5 µM] (inactive).
